Consider 40 molecules from PubChem BioAssay (EPA / NIEHS).

The source made the active and inactive calls. Rule for the calls: active = hit-call score of the fitted dose curve at least 0.9, where 1 is the maximum; inactive = score below 0.9.

The assay is described as follows: BSK_SAg_SRB: Viability Assessment in the BioMAP Diversity Plus: SAg Assay (AID 2283096).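 Note: cells read one day after compound addition; hits may be either gain or loss of signal compared with DMSO.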 Particulars: primary human HUVEC with PBMC. As for the experimental part: BSK_SAg is a cell-based, multiplexed-readout assay that uses umbilical vein endothelium and peripheral blood mononuclear cells, a human vascular primary cell co-culture, with measurements taken at 24 hours after chemical dosing in a 96-well plate.BSK_SAg_SRB is an assay component measured in the BSK_SAg assay. It measures protein content, a form of viability reporter, as detected with absorbance signals by Sulforhodamine staining technology.Data from the assay component BSK_SAg_SRB was analyzed into 1 assay endpoint. This assay endpoint, BSK_SAg_SRB, was analyzed with bidirectional fitting relative to DMSO as the negative control and baseline of activity. Using a type of viability reporter, gain or loss-of-signal activity can be used to understand changes in the signaling. Furthermore, this assay endpoint can be referred to as a primary readout, because this assay has produced multiple assay endpoints where this one serves a signaling function. To generalize the intended target to other relatable targets, this assay endpoint is annotated to the cell morphology intended target family, where the subfamily is cell conformation.
The levels of cell surface (or secreted, indicated by the prefix "s") biomarker endpoints were measured by ELISA. Overt cytotoxicity to cells in confluent adherent cultures (all systems other than the BT system) was assessed by measuring total protein levels using sulforhodamine B (SRB) staining in parallel cultures at the time of biomarker measurements, indicated as SRB endpoints. For proliferation assays for adherent cell types, individual cell types are cultured at sub-confluence and relative cell numbers quantified by SRB staining at time points optimized for each system (48 h: 3C and CASM3C systems; 72 h: BT and HDF3CGF systems; 96 h: SAg system). SRB was performed by staining cells with 0.1% SRB after fixation with 10% TCA and reading wells at 560 nm.Viability and proliferation of PBMC (T cells) was quantified by Alamar Blue reduction for the SAg and BT systems. For PBMC viability (referred to as PBMC Cytotoxicity within the assay endpoint names), cells were plated (75,000/well in a 96-well plate) and then chemical samples added for 1 h before addition of activators, SEB and TSST-1 (20 ng/mL final concentration each). Cells were incubated for 90 h. Then, Alamar Blue (20 uL/well) (Invitrogen, Cat DAL1100) was added for 6 h, and the plates were read with a fluorescence microplate reader at 546/580 nm (excitation/emission). For PBMC proliferation, cells were plated and activated as above but incubated for only 16 h prior to addition of Alamar Blue. Plates were read after 6 h.
Take `CCCCCCCCCCCO`: the outcome was inactive.
As for `CC(C)(C)c1cc(/C=C2\SC(N)=NC2=O)cc(C(C)(C)C)c1O`, the AC50 (usually the midpoint of the concentration-response curve, whichever way the signal moves) is 26.6 µM (active).
Still for that read-out and setting: then `O=c1[nH]sc2ccccc12`, with 26.8 µM (active).
With `O=C(O)Cn1c(=O)n(Cc2ccc(Br)cc2F)c(=O)c2ccc(Cl)cc21`, the result was inactive.
Same read-out and setting: then `CCCC(=O)OCCC(C)C`, with “inactive”.
On to `CCN(Cc1cccnc1)C(=O)c1cccc(Cl)c1[C@]1(C)C(=O)N(Cc2ccc(OC)cc2OC)c2ccc(Cl)cc21`, for which the AC50 is 5.81 µM (active).
Same read-out and setting: as for `CC/C(=C(/CC)c1ccc(O)cc1)c1ccc(O)cc1`, the figure is 23.1 µM (active).
Consider `CC1(C)NC(=O)N(c2ccc([N+](=O)[O-])c(C(F)(F)F)c2)C1=O`, for which the outcome was inactive.
The same measure, in the same setting: as for `CC[C@H](NC(=O)c1cc(F)ccc1NS(=O)(=O)c1cccc2cccnc12)c1ccccc1`, the entry is “inactive”.
On to `CCCCCCCCOc1ccc(C(=O)c2ccccc2)c(O)c1`, for which the AC50 was 30.4 µM (active).
For the molecule `CN(C[C@@H](CC[N+]12CCC(C3CCCCC3)(CC1)CC2)c1ccc(Cl)c(Cl)c1)C(=O)c1cc(C(F)(F)F)cc(C(F)(F)F)c1`, the AC50 is 26.9 µM (active).
Turning to `CC(O)CC(C)(C)O` (stereo not given), the outcome was inactive.
On the same count and under the same terms, as for `O=C(OCCCCCCOC(=O)c1ccccc1)c1ccccc1`, the entry is “inactive”.
Regarding `CC(=O)N1CCN(c2ccc(OC[C@H]3CO[C@](Cn4ccnc4)(c4ccc(Cl)cc4Cl)O3)cc2)CC1`, the AC50 is 24.7 µM (active).
Turning to `O=C(O)c1ccccc1C(=O)OCc1ccccc1`, the result was inactive.
As to `CN(C)c1ccc(C(=C2C=CC(=[N+](C)C)C=C2)c2ccc(N(C)C)cc2)cc1`, the AC50 was 7.53 µM (active).
Still for that read-out and setting: as for `Cc1oc2c(NC(=O)c3c(Cl)cccc3Cl)cccc2c1C(C)(C)O`, the figure is 25.3 µM (active).
For `O=C(O)Cc1cc(I)c(Oc2ccc(O)c(I)c2)c(I)c1`, the result was inactive.
On the same count and under the same terms, as for `OCCO`, the entry is “inactive”.
On the same count and under the same terms, as for `O=C=NCCCCCCN=C=O`, the entry is “inactive”.
Still for that read-out and setting: as for `Oc1ccccc1`, the entry is “inactive”.
Consider `NCc1cccc(C2CCN(C(=O)c3ccc(C#Cc4ccccc4F)o3)CC2)c1`, for which the AC50 was 15.2 µM (active).
For `Cc1cn([C@H]2C[C@H](N=[N+]=[N-])[C@@H](CO)O2)c(=O)[nH]c1=O`, the outcome was inactive.
For `O=CCCCC=O`, the outcome was inactive.
The same measure, in the same setting: then `CCCCOC(=O)CC(CC(=O)OCCCC)(OC(C)=O)C(=O)OCCCC`, with “inactive”.
Regarding `CN(C)C(=O)C1(N2CCCCC2)CCN(CC[C@@]2(c3ccc(Cl)c(Cl)c3)CN(C(=O)c3ccccc3)CCO2)CC1`, the AC50 is 14 µM (active).
Same read-out and setting: as for `COc1ccc2cc(S(=O)(=O)N[C@H](CC(=O)N[C@H](Cc3ccc(CN4[C@H](C)CCC[C@@H]4C)cc3)C(=O)N(C)C(C)C)c3ccc4c(c3)OCO4)ccc2c1`, the figure is 17.3 µM (active).
Take `CCCCCCCCCC(=O)O`: the result was inactive.
Same read-out and setting: then `CCCCCc1ccc(N)cc1`, with “inactive”; and `c1ccc2n[nH]nc2c1`, with “inactive”.
Same read-out and setting: then `O=C1CCC(C2CCCCC2)CC1`, with “inactive”.
Consider `CN1C(=O)N(c2ccccc2Br)Cc2cnc(Nc3ccc4c(c3)OCC(CO)O4)nc21` (stereo not given), for which the AC50 is 2.23 µM (active).
Same read-out and setting: then `Cc1c2ccccc2c(C)c2c1ccc1ccccc12`, with 29.1 µM (active).
Regarding `O=C(O)c1ccccc1-n1cc(C(=O)O)c(=O)c2cc(Nc3c(F)cc(F)cc3Cl)c(Cl)cc21`, the result was inactive.
Regarding `CCCCCCCCOC(=O)c1cc(O)c(O)c(O)c1`, the AC50 is 24.8 µM (active).
On to `NC(=O)c1nc(-c2cccc(-c3cc(F)ccc3OCC(F)(F)C(F)(F)F)c2)n[nH]1`, for which the half-maximal activity concentration (AC50) was 32.7 µM (active).
As to `Clc1ccccc1C(c1ccccc1)(c1ccccc1)n1ccnc1`, the AC50 was 24.4 µM (active).
In the case of `Oc1ccc2ccccc2c1`, the outcome was inactive.
As to `CO[C@H]1/C=C/O[C@@]2(C)Oc3c(C)c(O)c4c(O)c(c(/C=N/N5CCN(C)CC5)c(O)c4c3C2=O)NC(=O)/C(C)=C\C=C\[C@H](C)[C@H](O)[C@@H](C)[C@@H](O)[C@@H](C)[C@H](OC(C)=O)[C@@H]1C`, the outcome was inactive.
For the molecule `CN1C(=O)CC[C@H]1c1cccnc1`, the result was inactive.
